# Measurements taken from PubChem BioAssay (NCATS).
# A number with no mark means an inactive call. Records with an inconclusive call do not appear. Entries that show only a call come without a potency. Calls of active or inactive are those of the source. Unless noted, calls follow the shape of the dose curve; as a rule, active = well fitted curve in the direction sought with a large enough effect; inconclusive = small, poorly fitted or top-dose-only effect, or another doubt; inactive = no such curve, though single readings can be large; an effect the other way counts as inactive or inconclusive.
# Key:
# [1] = qHTS to identify inhibitors of the type 1 interferon - major histocompatibility complex class I in skeletal muscle: primary screen against the NCATS Pharmaceutical Collection (AID 1347407);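 also: luminescence of HiBiT knocked into endogenous HLA-B as interferon-induced MHC class I level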
# Summary of the method: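 A qHTS format is used: 8-point, 1:5 compound series with 46 uM top final concentration, applied alongside 4 ng/ml IFN-beta to HLA-B*08:01-HiBiT knock-in myoblasts. Luminescence is measured after 24 h treatment.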
# [2] = qHTS for inhibitors of adenylyl cyclases using a fission yeast platform: a pilot screen against the NCATS LOPAC library (AID 1347410)
# Summary of the method: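 Inhibition of GNAS-stimulated AC9 activity in S. pombe was inferred from derepression of a PKA-repressed fbp1-GFP reporter, measured as cytometric fluorescence after 18 h at 30C with compounds at up to 57 µM.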
# [3] = Validation qHTS assay for inhibitors of Activation Induced Cytidine Deaminase (AID): UDG Counterscreen signal (AID 1347427)
# Summary of the method: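 Fluorescence at 560 nm excitation, 665 nm emission reports UDG signal after 250 mM NaOH (2x) addition and 30 min. Enzymes (AID 1 uM, UDG 2 U/mL, at 4/3x) preincubated 10 min with compound, then 4 h with 4x 250 nM DJC20/DJC23 substrate at room temperature.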
# [4] = target: Single-stranded DNA cytosine deaminase (Homo sapiens) (UniProt Q9GZX7); experiment: Validation qHTS assay for inhibitors of Activation Induced Cytidine Deaminase (AID): AID signal (AID 1347429)
# Summary of the method: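 Steps: dispense AID with UDG; pin-transfer compound up to 114 uM final; add DJC20/DJC23 substrate and hold 4 hr at room temperature; add NaOH, hold 30 min; read FRET signal (540/590 nm).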
# [5] = Primary qHTS for inhibitors of La Crosse Virus (LACV) - induced cell death in SH-SY5Y cells (AID 1508616);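 also: top concentration of the series differs between compounds; higher means more rescue of cells from virus-induced death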
# Summary of the method: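 SH-SY5Y, 6000 cells/well; cpd via pin tool in DMSO; LACV 0.01 MOI; 6 d 37C 5% CO2; ATPLite, 5 min RT; luminescence normalized to ±virus DMSO controls.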
# [6] = target: Calcium and integrin-binding protein 1 (Homo sapiens) (UniProt Q99828); experiment: Primary qHTS for Identification of Calcium Integrin Binding Protein 1 (CIB1) Competitor (AID 1508620);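 also: GST tagged CIB1 binding a fluorescein labelled alphaIIb integrin peptide tracer; top concentration of the series differs between compounds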
# Summary of the method: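 Fluorescence polarization competition: CIB1-GST (1 uM final) preincubated with compound 15 min at room temperature, then FITC-labeled alphaIIb peptide (100 nM final) added for another 15 min. Polarization read at Ex 480/Em 540.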
# [7] = A High-Content qHTS Against Drug Library for the Identification of Small Molecules that Inhibit DYT1 Early Onset Primary Dystonia-Associated Cell Pathology (AID 1645839; calls by dose curve; also: potency is read from the fitted curve at half-maximal effect)
# Summary of the method: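 Induced EGFP-delE TorsinA cells are imaged after 48 h of compound treatment. Punctate fusion-protein distribution gives the %pathology value, while nuclei counts flag toxicity. Wild-type EGFP-hTOR1A cells define the normal pattern.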
# [8] = target: Protein phosphatase 1D (Homo sapiens) (UniProt O15297); experiment: RapidFire Mass Spectrometry qHTS Assay for Modulators of WT P53-Induced Phosphatase 1 (WIP1) (AID 1347424);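 also: amount of dephosphorylated VEPPL-S-QETFS peptide product formed by WIP1; series mostly up to about 63 µM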
# Summary of the method: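 Mass-spectrometric measurement of dephosphorylated peptide after a 5 min room-temperature reaction of 10 nM WIP1 with 2 uM phosphopeptide, following 1 h compound preincubation in 30 mM MgCl2 buffer.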
# [9] = target: Protein phosphatase 1D (Homo sapiens) (UniProt O15297); experiment: Rhodamine-PBP qHTS Assay for Modulators of WT P53-Induced Phosphatase 1 (WIP1) (AID 1347425)
# Summary of the method: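 Steps: enzyme with Rh-PBP sensor and compounds, room-temperature incubation of 1 hr, baseline read, addition of VEPPL-pS-QETFS (10 uM final), kinetic fluorescence reads at 525/598 nm. Activity equals final minus baseline signal.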
# [10] = Primary qHTS for small molecule stabilizers of the endoplasmic reticulum resident proteome: Secreted ER Calcium Modulated Protein (SERCaMP) assay (AID 1508630)
# Summary of the method: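 The SH-SY5Y reporter protocol was run at 3 concentrations up to 38.3 uM (primary) or 11 concentrations (follow-up): 16 h compound, 100 nM thapsigargin for 4 h, then extracellular luciferase luminescence.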
# [11] = target: Calcium and integrin-binding protein 1 (Homo sapiens) (UniProt Q99828); experiment: Validation qHTS for Identification of Calcium Integrin Binding protein 1 (CIB1) Competitor (AID 1508618)
# Summary of the method: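 In this qHTS validation, the LOPAC set (up to 114 uM) was tested for blocking CIB1 binding to a fluorescein-tagged alphaIIb peptide, with FP detection at 480/540 nm.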
# [12] = target: Cytochrome P450 2D6 (Homo sapiens) (UniProt P10635); experiment: Cytochrome P450 family 2 subfamily D member 6 (CYP2D6) small molecule antagonists: luciferase biochemical (cell-free) qHTS assay (AID 1645840; active = well fitted curve in the direction sought with a large enough effect in the repeat runs; an effect the other way counts as inactive or inconclusive; also: nearly all actives have a fitted effect of over 55% in size; also: potency is read from the fitted curve at half-maximal effect)
# Summary of the method: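 P450-Glo CYP2D6 system: proluciferin substrate converted by enzyme to luciferin, read by luminescence proportional to activity. Enzyme-substrate mix with compound 10 min at room temperature, then NADPH regeneration 1 h before detection reagent.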
# [13] = qHTS to identify inhibitors of the type 1 interferon - major histocompatibility complex class I in skeletal muscle: primary screen against the NCATS Mechanism Interrogation Plate v5.0 (MIPE) Libary (AID 1347411); also: nearly all actives have a fitted effect of over 65% in size
# Summary of the method: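 Seed engineered human myoblasts (HLA-B HiBit) in medium without dexamethasone containing 4 ng/ml IFN-beta; after 1 hr add compound titrations (top 46 uM final). Incubate 24 hrs at 37 C, lyse 10 min with HiBiT reagent, read luminescence.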
# [14] = Counterscreen qHTS for small molecule stabilizers of the endoplasmic reticulum resident proteome: GLuc-NoTag assay (AID 1508627); also: potency is read from the fitted curve at half-maximal effect
# Summary of the method: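 Secreted GLuc lacking the SERCaMP modification is measured in SH-SY5Y cells exposed to compound for 19 h and then to thapsigargin (100 nM, 4 h) to deplete ER calcium; hits retested at 11 concentrations, up to 76.6 uM.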
# [15] = Confirmatory qHTS for small molecule stabilizers of the endoplasmic reticulum resident proteome: Secreted ER Calcium Modulated Protein (SERCaMP) assay (AID 1508628); also: series mostly up to about 76 µM; nearly all actives have a fitted effect of over 40% in size
# Summary of the method: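 Reporter secretion upon ER calcium depletion (100 nM thapsigargin, 4 h, 37C) is measured as medium luminescence with coelenterazine, after 16 h compound pretreatment of SH-SY5Y-GLuc-SERCaMP cells; primary at three concentrations up to 38.3 uM, follow-up at 11 (up to 76.6 uM).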
# [16] = Cell Viability qHTS for small molecule stabilizers of the endoplasmic reticulum resident proteome (AID 1508629); details: cell viability counter-screen, 100 nM thapsigargin for final 4 h;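 also: potency is read from the fitted curve at half-maximal effect; compound exposure about 46 h in total before the viability read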
# Sequence of Calcium and integrin-binding protein 1 (Homo sapiens) (Q99828 whole entry, looked up): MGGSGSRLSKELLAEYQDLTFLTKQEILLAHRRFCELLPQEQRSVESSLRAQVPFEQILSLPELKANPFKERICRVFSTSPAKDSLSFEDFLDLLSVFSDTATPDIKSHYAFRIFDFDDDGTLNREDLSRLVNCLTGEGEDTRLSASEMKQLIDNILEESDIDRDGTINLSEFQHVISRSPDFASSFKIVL
# Sequence of Protein phosphatase 1D (Homo sapiens) (O15297 whole entry, looked up): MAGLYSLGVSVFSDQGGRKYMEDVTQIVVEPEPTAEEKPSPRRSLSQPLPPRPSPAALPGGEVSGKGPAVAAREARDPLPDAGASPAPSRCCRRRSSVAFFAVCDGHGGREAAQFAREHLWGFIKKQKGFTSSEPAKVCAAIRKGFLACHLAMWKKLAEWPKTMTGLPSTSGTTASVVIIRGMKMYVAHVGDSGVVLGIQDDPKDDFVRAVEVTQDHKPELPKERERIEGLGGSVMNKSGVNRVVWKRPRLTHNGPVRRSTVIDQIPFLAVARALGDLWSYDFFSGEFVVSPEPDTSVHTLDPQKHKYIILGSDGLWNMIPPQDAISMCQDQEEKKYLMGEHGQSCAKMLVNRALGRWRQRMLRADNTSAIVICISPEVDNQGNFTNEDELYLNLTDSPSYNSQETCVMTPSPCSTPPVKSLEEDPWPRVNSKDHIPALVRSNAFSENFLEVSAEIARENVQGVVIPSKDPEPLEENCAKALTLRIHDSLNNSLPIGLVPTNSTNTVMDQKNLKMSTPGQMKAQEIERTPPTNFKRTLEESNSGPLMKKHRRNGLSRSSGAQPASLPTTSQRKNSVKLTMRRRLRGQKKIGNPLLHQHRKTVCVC
# Sequence of Cytochrome P450 2D6 (Homo sapiens) (P10635 whole entry, looked up): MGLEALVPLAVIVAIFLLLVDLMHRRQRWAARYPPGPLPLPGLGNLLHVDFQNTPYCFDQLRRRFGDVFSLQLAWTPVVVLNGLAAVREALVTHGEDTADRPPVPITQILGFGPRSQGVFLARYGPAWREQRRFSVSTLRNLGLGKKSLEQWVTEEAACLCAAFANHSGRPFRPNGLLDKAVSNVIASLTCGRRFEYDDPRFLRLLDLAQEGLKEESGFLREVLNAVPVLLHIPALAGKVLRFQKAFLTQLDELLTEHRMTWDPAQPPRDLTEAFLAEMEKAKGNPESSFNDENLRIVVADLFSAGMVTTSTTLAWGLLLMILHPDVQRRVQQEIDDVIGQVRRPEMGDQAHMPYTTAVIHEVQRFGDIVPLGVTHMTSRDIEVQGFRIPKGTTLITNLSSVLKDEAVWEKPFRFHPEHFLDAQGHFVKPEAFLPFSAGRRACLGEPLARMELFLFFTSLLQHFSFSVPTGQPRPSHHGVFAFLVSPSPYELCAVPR
# Sequence of Single-stranded DNA cytosine deaminase (Homo sapiens) (Q9GZX7 whole entry, looked up): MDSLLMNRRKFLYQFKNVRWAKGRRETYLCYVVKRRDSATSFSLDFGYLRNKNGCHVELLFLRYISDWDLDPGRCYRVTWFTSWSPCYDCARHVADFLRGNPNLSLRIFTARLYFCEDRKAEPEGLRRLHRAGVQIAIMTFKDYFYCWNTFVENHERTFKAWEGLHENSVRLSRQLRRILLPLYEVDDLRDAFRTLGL
SMILES,Potency [1],outcome [2],Potency [3],Potency [4],outcome [5],outcome [6],Potency [7],outcome [8],outcome [9],Potency [10],outcome [11],Potency [12],Potency [13],Potency [14],Potency [15],Potency [16]
COc1ccc(Cl)cc1C(=O)NCCc1ccc(S(=O)(=O)NC(=O)NC2CCCCC2)cc1,inactive,inactive,inactive,inactive,inactive,inactive,inactive,–,–,–,–,–,–,–,–,–
C[C@@H]1C[C@H]2[C@@H]3C[C@H](F)C4=CC(=O)C=C[C@]4(C)[C@@]3(F)[C@@H](O)C[C@]2(C)[C@@]1(O)C(=O)CO,inactive,–,–,–,inactive,inactive,inactive,inactive,inactive,inactive,–,–,–,–,–,–
CCN(CC)C(C)CN1c2ccccc2Sc2ccccc21 (stereo not drawn),inactive,inactive,inactive,inactive,inactive,inactive,inactive,inactive,–,inactive,inactive,19.5 µM (active),–,–,–,–
OCCN1CCN(CCCN2c3ccccc3Sc3ccc(Cl)cc32)CC1,inactive,inactive,inactive,inactive,inactive,–,3.98 µM (active),inactive,inactive,–,–,–,–,–,–,–
Cc1ncc([N+](=O)[O-])n1CC(O)CCl (stereo not drawn),inactive,–,–,–,inactive,inactive,inactive,inactive,inactive,inactive,–,–,–,–,–,–
CN(N=O)C(=O)N[C@@H]1[C@@H](O)[C@H](O)[C@@H](CO)O[C@@H]1O,inactive,–,–,–,inactive,inactive,inactive,inactive,inactive,inactive,–,inactive,inactive,–,–,–
CC1=C(CC(=O)O)c2cc(F)ccc2/C1=C\c1ccc(S(C)=O)cc1 (stereo not drawn),inactive,inactive,inactive,inactive,inactive,–,inactive,inactive,inactive,inactive,–,inactive,–,–,–,–
CN1CCC[C@@H]1Cc1c[nH]c2ccc(CCS(=O)(=O)c3ccccc3)cc12,inactive,inactive,–,–,inactive,inactive,inactive,inactive,–,–,inactive,13.8 µM (active),–,–,–,–
OC[C@H]1O[C@@H](O[C@@H]2[C@@H](CO)O[C@](O)(CO)[C@H]2O)[C@H](O)[C@@H](O)[C@H]1O,inactive,–,–,–,inactive,inactive,inactive,inactive,inactive,inactive,–,inactive,inactive,–,–,–
NC(=O)NNc1ccccc1,inactive,–,–,–,inactive,inactive,–,inactive,inactive,–,–,–,–,–,–,–
CNCCC(Oc1ccc(C(F)(F)F)cc1)c1ccccc1 (stereo not drawn),inactive,inactive,–,–,–,–,12.6 µM (active),inactive,–,inactive,–,–,–,44.7 µM (active),inactive,25.1 µM (active)
O=C1NC(=O)[C@@]2(CCOc3ccc(F)cc32)N1,inactive,inactive,–,–,inactive,inactive,inactive,inactive,inactive,inactive,inactive,inactive,–,–,–,–
CN(C)CC[C@@H](c1ccc(Cl)cc1)c1ccccn1,inactive,inactive,inactive,inactive,inactive,–,inactive,inactive,–,inactive,–,9.52 µM (active),–,–,–,–
